# Rows were chosen to be rich in hits. Some 12% of all compounds tested hit in one or more screens of this group.
# HP1b binding inh: inhibitors of HP1-beta chromodomain binding to methylated histone tails. P83916. AlphaScreen HP1-beta / biotin-H3K9me3 peptide binding. Potency, µM (doses to about 114 µM), for inactives: top-dose activity change, negative = inhibition, actives largely listed as inhibitors. actives 0.56% (n = 390,000). AID 540317; note: potency is the fitted concentration of half-maximal effect; nearly all actives have a fitted effect of over 70% in size
# Target sequence (P83916 whole entry, looked up): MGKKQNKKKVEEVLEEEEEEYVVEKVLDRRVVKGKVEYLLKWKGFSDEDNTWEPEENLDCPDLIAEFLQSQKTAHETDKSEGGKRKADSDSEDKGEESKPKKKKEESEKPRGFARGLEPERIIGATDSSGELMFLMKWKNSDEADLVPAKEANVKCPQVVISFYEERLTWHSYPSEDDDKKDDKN
#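 Compound inhibition of the preformed complex between 50 nM HP1-beta and 50 nM biotinylated H3K9me3 peptide was read by AlphaScreen. Buffer was PBS pH 7.4 with 0.01% Tween-20. Incubations ran 30 min at room temperature, with 10 ug/mL donor/acceptor beads.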
# JMJD2A Tudor inh: blocks the human JMJD2A Tudor domain. AlphaScreen JMJD2A-Tudor / H3K4me3 peptide binding. Potency, µM (series often up to 114 µM), for the others: at the highest dose activity change, negative = inhibition, usual class: inhibitors. AID 504339. actives 4.4% (n = 390,000). O75164; note: potency is the fitted concentration of half-maximal effect; % is set by controls: 0 for no effect and ±100 for the full control effect; nearly all actives have a fitted effect of over 50% in size
# BAZ2B block: BAZ2B (human) inhibition. Q9UIF8. AlphaScreen BAZ2B-H3K14Ac peptide displacement. Potency, µM (highest dose often 114 µM), for the others: top-dose activity change, negative = inhibition, usual class: inhibitors. actives 4.4% (n = 360,000). AID 504333; note: potency is the fitted concentration of half-maximal effect; % is set by controls: 0 for no effect and ±100 for the full control effect; nearly all actives have a fitted effect of over 60% in size
#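 In this displacement format the biotinylated H3(5-23) peptide acetylated at Lys14 serves as ligand at 50 nM, with BAZ2B at 50 nM in PBS pH 7.4 containing 0.01% Tween-20. Donor and acceptor beads are 10 ug/mL final.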
# Sfp PPTase inh: blocks B. subtilis Sfp PPTase activity; actives 3.5% (n = 310,000); Biochemical Sfp PPTase activity, qHTS; Q9F4F7; Potency, µM, for the others: largest response in the series, negative = inhibition, actives largely listed as inhibitors;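 note: the enzyme is Sfp with the accession as filed and its product quenches rhodamine fluorescence; potency is the fitted concentration of half-maximal effect; 0% = enzyme reaction without inhibitor and -100% = no enzyme wells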
#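 Fluorescence-quenching assay with 15 nM Sfp, 5 uM rhodamine-CoA and 12.5 uM BHQ-2-labelled ybbR peptide in pH 7.6 Hepes/MgCl2 buffer. Enzyme was pre-incubated with compound for 15 min at room temperature. Rate was taken from the 30-min fluorescence change (525/598 nm).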
# G9a inh: G9a (human) methyltransferase inhibition. G9a H3K9 monomethylation, AlphaScreen, 2 h. Potency, µM (highest dose often 102 µM), for the others: top-dose activity, negative = inhibition, hits mostly inhibitors. actives 8.8% (n = 350,000); note: potency is the fitted concentration of half-maximal effect; % is set by controls: 0 for no effect and ±100 for the full control effect; nearly all actives have a fitted effect of over 75% in size
# Target sequence (Q96KQ7 913-1193 limits assumed): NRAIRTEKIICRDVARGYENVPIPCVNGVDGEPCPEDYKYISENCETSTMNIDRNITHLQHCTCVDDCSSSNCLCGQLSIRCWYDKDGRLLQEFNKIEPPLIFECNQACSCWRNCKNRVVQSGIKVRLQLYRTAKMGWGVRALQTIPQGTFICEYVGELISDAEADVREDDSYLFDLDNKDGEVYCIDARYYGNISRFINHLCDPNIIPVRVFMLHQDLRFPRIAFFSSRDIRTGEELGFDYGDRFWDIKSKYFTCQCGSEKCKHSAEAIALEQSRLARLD
#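 AlphaScreen detection with an anti-monomethyl H3K9 antibody quantified product after a 2 h room-temperature reaction containing 500 nM biotinylated H3K9 peptide, 20 µM SAM and 20 nM enzyme, which had been preincubated 15 min with compound.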
# 12-hLO cuvette: 12-hLO (human) inhibition, 8HQ series round 1; shares compounds with BAZ2B block; purified 12-hLO, cuvette UV 234 nm product formation; Potency, µM, most hits filed as inhibitors; actives 60% (n = 35); AID 2163;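 active = compounds that slowed 12-hLO product formation enough to yield a measured IC50 potency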
# JMJD2E inh: blocks human JMJD2E demethylase activity; shares compounds with BAZ2B block; JMJD2E demethylase, FDH-coupled NADH fluorescence (FDH is formaldehyde dehydrogenase); Potency, µM (doses to about 57 µM), without a hit: at the highest dose activity, negative = inhibition, most hits filed as inhibitors; actives 89% (n = 130)
# Target sequence (B2RXH2 1-337 limits assumed): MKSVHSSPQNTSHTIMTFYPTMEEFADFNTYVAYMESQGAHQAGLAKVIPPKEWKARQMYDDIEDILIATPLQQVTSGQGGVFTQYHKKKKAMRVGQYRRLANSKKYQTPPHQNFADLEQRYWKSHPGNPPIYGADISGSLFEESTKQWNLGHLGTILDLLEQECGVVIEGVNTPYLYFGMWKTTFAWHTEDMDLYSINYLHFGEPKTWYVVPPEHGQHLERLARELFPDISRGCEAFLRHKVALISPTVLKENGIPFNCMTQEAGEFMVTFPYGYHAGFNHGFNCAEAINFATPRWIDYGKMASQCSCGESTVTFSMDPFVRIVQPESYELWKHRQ
# ME-1 prolif: inhibitors of ME-1 leukemia cell proliferation, CBFb-RUNX1 project; Potency, µM (highest dose often 56.1 µM), for the others: at the top dose activity change, negative = inhibition, usual class: inhibitors; shares compounds with BAZ2B block; ME-1 cell proliferation, ATP luminescence, 48 h; actives 20% (n = 140); AID 504370
# * = called active by the depositor; i = inactive; ? = inconclusive; / = no result shown; ! = a repeat was not active; [ ] = dose if it differs, or a comment. Unless noted, calls come from the whole dose curve; as a rule, active = well fitted curve in the direction sought with a large enough effect; inconclusive = small, poorly fitted or top-dose-only effect, or another doubt; inactive = no such curve, though single readings can be large; an effect the other way counts as inactive or inconclusive.
SMILES,HP1b binding inh,JMJD2A Tudor inh,BAZ2B block,Sfp PPTase inh,G9a inh,ME-1 prolif,others
Oc1ccccc1/C=N/Nc1ncc(Br)cn1,30.0%,-11.7%,-33.2%,17.2%,12.0%[59 µM],35.5µM*,
COc1cc(C2c3cc4c(cc3C(OC3OC5COC(C)O[C@@H]5C(O)C3O)C3COC(=O)C23)OCO4)cc(OC)c1O (stereo partly specified),/,/,/,-7.5%,-4.2%[2.33 µM],0.794µM*,
O=C1NC(=S)S/C1=C\c1cccc([N+](=O)[O-])c1,7.7%,-28.3%,/,/,/,/,
Oc1ccc(/C=N/NC(=S)Nc2cccnc2)c(O)c1O,5.01µM*,3.55µM*,2.24µM*,3.55µM*,-173.7%[59 µM],?,
O=S(=O)(c1ccc2nc(-c3ccco3)c(-c3ccco3)nc2c1)N1CCOCC1,-15.8%,79.4µM*,50.1µM*,10µM*,2µM*,-11.0%[25.6 µM],
COc1cc2nc(NCCc3ccccc3)n3nc(-c4cccnc4)nc3c2cc1OC,9.6%,-11.6%,?,/,8.0%[59 µM],/,
CC(=O)Nc1sc(C)c(C)c1C(=O)OCC(=O)N(Cc1ccccc1)C(C)C,52.1%,-4.1%,-3.2%,/,18.4%[59 µM],/,
COc1ccc(C2Sc3ccccc3N(CCN(C)C)C(=O)C2OC(C)=O)cc1 (stereo unspecified),/,/,/,31.9%,-23.9%[2.33 µM],3.8%,
Nc1nc(-c2ccccc2)c(N=Nc2ccc(Cl)cc2)s1,?,?,?,25.1µM*,2µM*,1.9%[25.6 µM],
Cc1c2c(c(O)c3c(O)cccc13)C(=O)O[C@H]2C1C(N(C)C)C(O)=C(C(N)=O)C(=O)[C@H]1O (stereo partly specified),/,/,/,?,/,-13.5%,
CC(=O)NC(c1ccc(Cl)cc1)c1ccc2cccnc2c1O (stereo unspecified),37.8%,?,/,/,/,/,
COc1ccc2c(c1)-c1nc(N)sc1CC2,?,?,?,-13.2%,25.1µM*,8.1%[25.6 µM],
COc1ccc(Cc2nnc(C(=O)NCCCN3CCN(c4ccccc4F)CC3)o2)cc1OC,-26.9%,?,-30.6%,/,-29.8%[59 µM],/,
O=C(O)CC/C(=C\c1ccccc1[N+](=O)[O-])c1nc2ccccc2s1,47.7%,-8.4%,-21.9%,19.4%,-42.3%,/,
CCNC1=C(Cl)C(=O)c2ccccc2C1=O,?,50.1µM*,35.5µM*,-7.2%,?,?,
COc1ccc(CC(C(=O)Nc2ccc(OC)cc2)c2nn[nH]n2)cc1 (stereo unspecified),40.2%,-1.3%,?,-5.4%,/,/,
CCOC(=O)c1sc2ccccc2c1OC(=O)c1ccc(C)cc1,86.5%,-76.2%,63.2%,9.5%,24.0%,/,
Fc1ccc([C@H]2CCNCC2COc2ccc3c(c2)OCO3)cc1 (stereo partly specified),/,/,/,18.0%,-21.3%[2.33 µM],-29.8%,
Cc1cc(C(F)(F)F)n2nc(-c3cnn(C)c3C(F)(F)F)c(Br)c2n1,26.4%,-14.1%,-28.5%,1.6%,38.4%[12.7 µM],/,
CC(=O)Oc1cc2cccc(OC(C)=O)c(=O)c2c(OC(C)=O)c1OC(C)=O,?,8.91µM*,1.58µM*,-20.4%,2.82µM*,?,
Cc1ccc(-c2nc(-c3ccncc3)no2)cc1,6.0%,-14.2%,6.4%,-0.9%,5.3%,/,
CCOC(=O)[C@H](CCc1ccccc1)N[C@@H](C)C(=O)N1[C@H](C(=O)O)C[C@H]2CCCC[C@@H]21,/,/,/,10.2%,-17.9%[59 µM],-29.3%,
O=C(Cc1ccccc1F)Nc1cc(S(=O)(=O)N2CCOCC2)ccc1N1CCOCC1,38.6%,-6.0%,0.1%,/,3.0%[12.7 µM],/,
O=C(NN1C(=O)CSC1=S)C(=O)NN1C(=O)CSC1=S,-28.0%,31.6µM*,?,?,?,-10.4%,
CC(C)c1ccc(C(=O)Nc2ccc(CN3CCOCC3)cc2)cc1,36.1%,-16.9%,-15.2%,0.8%,-2.4%,/,
SMILES,HP1b binding inh,JMJD2A Tudor inh,BAZ2B block,Sfp PPTase inh,G9a inh,ME-1 prolif,others
Cn1c(N)c(C(=O)N/N=C/c2ccccc2)sc1=S,13.6%,-10.0%,0.8%,1.1%,/,/,
c1ccc(CSc2ccc(-c3ccccn3)nn2)nc1,-4.5%,?,4.47µM*,-23.5%,46.9%,?,
COc1cc(-c2nc3n(n2)C(c2ccncc2)C2=C(CCCC2=O)N3)cc(OC)c1OC (stereo unspecified),18.9%,-22.7%,-14.6%,7.0%,-3.8%,/,
COc1ccc(-c2csc(N)n2)cc1,4.5%,-27.5%,-11.2%,4.2%,?,-10.6%[25.6 µM],
Nc1ccn([C@@H]2O[C@H](CO)[C@@H](O)[C@@H]2O)c(=O)n1,29.1%,0.0%,?,2.1%,-13.1%[59 µM],0.282µM*,
Brc1ccc(C2Nc3cccc4cccc(c34)N2)o1,?,?,?,?,20µM*,-22.2%,
O=c1[nH]cc(I)cc1I,45.6%,-3.5%,3.2%,22.4µM*,-2.4%,-4.9%[25.6 µM],
N[C@H](Cc1ccc(O)c(O)c1)C(=O)O,/,/,/,?,17.8µM*,-10.2%,
Oc1ccc(/C=N/NC(=S)Nc2cccnc2)c(O)c1,-13.4%,39.8µM*,2.82µM*,-1.9%,25.1µM*,14.1µM*,
Cc1ccc(-n2nc(CO)c(C(=O)NCCC(C)C)n2)cc1C,26.9%,-6.3%,-0.2%,/,-0.5%[59 µM],/,
O=C(OCC(=O)N1CCc2ccccc2C1)c1cccs1,40.5%,-4.1%,-1.0%,19.1%,5.8%,/,
COC(=O)c1ccc(C(NC(=O)OCc2ccccc2)/C(F)=C/[C@@H](C)C(=O)NCCc2c[nH]c3ccc(OC)cc23)cc1 (stereo partly specified),/,/,/,20.4%,/,/,
COc1ccc(N2CC(NC(=O)COc3ccc4ccccc4c3)CC2=O)cc1OC (stereo unspecified),32.8%,-2.3%,3.0%,/,3.2%[59 µM],/,
O=C(CSc1nnc(-c2cccnc2)n1Cc1ccco1)c1ccc(Br)cc1,27.8%,-22.1%,-7.0%,-5.2%,-14.8%,/,
NCCCC[C@@H]1NC(=O)c2cc([N+](=O)[O-])cc(F)c2NCCCC[C@@H](C(N)=O)NC(=O)[C@H](CCC(N)=O)NC1=O,27.9%,-17.9%,-2.8%,7.2%,?,/,
NC(Cc1ccc(O)c(O)c1)C(=O)O (stereo unspecified),/,/,/,-80.9%,/,?,
CC(=O)NC(c1ccco1)c1cc(Cl)c2ccc(N3CCCCC3)nc2c1O (stereo unspecified),/,/,?,/,3.98µM*,/,12-hLO cuvette=i;JMJD2E inh=20.4µM*
CC1Cc2cc(S(=O)(=O)NCc3ccc(Cl)cc3)ccc2N1C(=O)C1CCC1 (stereo unspecified),10.5%,-17.8%,6.7%,/,6.9%[59 µM],/,
CN(c1ccccc1)c1nc(N)c([N+](=O)[O-])c(Nc2ccccc2F)n1,1.3%,-27.8%,6.1%,4.2%,-4.4%[2.33 µM],/,
NCCc1ccc(O)c(O)c1,14.1µM*,31.6µM*,?,79.4µM*!,8.91µM*,-14.1%,

# Compound activity deposited in PubChem by National Center for Advancing Translational Sciences (NCATS).
